Test results: PubChem BioAssay (NCI)
This is part of a sample that, as a whole, favours compounds with a hit. Of some 83,000 tested, about 20% had one in any assay.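 Single-concentration screen, 48 h exposure, 96-well plates. Endpoint: percent growth. Below 10 = active.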 The source made the active and inactive calls.

Legend:
Assay in all cases: NCI-60 one-dose screen, 48 h (100 = growth as untreated, 0 = no growth, -100 = all killed)
Conditions in all cases: 10 µM unless noted
HCT-15 colon = tested on: HCT-15 colon
HT29 colon = tested on: HT29 colon
SNB-19 CNS = tested on: SNB-19 CNS
U251 CNS = tested on: U251 CNS
PC-3 prostate = tested on: PC-3 prostate
SK-MEL-5 melanoma = tested on: SK-MEL-5 melanoma
UACC-62 melanoma = tested on: UACC-62 melanoma
LOX IMVI melanoma = tested on: LOX IMVI melanoma
SK-MEL-28 melanoma = tested on: SK-MEL-28 melanoma
SK-MEL-2 melanoma = tested on: SK-MEL-2 melanoma
EKVX NSCLC = tested on: EKVX NSCLC
SN12C renal = tested on: SN12C renal
UO-31 renal = tested on: UO-31 renal
ACHN renal = tested on: ACHN renal
CAKI-1 renal = tested on: CAKI-1 renal
A498 renal = tested on: A498 renal
CCRF-CEM leukemia = tested on: CCRF-CEM leukemia
MOLT-4 leukemia = tested on: MOLT-4 leukemia
TK-10 renal = tested on: TK-10 renal

| Compound | growth (HCT-15 colon) | growth (HT29 colon) | growth (SNB-19 CNS) | growth (U251 CNS) | growth (PC-3 prostate) | growth (SK-MEL-5 melanoma) | growth (UACC-62 melanoma) | growth (LOX IMVI melanoma) | growth (SK-MEL-28 melanoma) | growth (SK-MEL-2 melanoma) | growth (EKVX NSCLC) | growth (SN12C renal) | growth (UO-31 renal) | growth (ACHN renal) | growth (CAKI-1 renal) | growth (A498 renal) | growth (CCRF-CEM leukemia) | growth (MOLT-4 leukemia) | growth (TK-10 renal) |
| --- | --- | --- | --- | --- | --- | --- | --- | --- | --- | --- | --- | --- | --- | --- | --- | --- | --- | --- | --- |
| Cc1nc2ncccc2nc1Nc1ccc(S(=O)(=O)Nc2cncs2)cc1 | 115% (inactive) | 101% (inactive) | 111% (inactive) | 97.7% (inactive) | 86.6% (inactive) | 101% (inactive) | 88.8% (inactive) | 83.5% (inactive) | 110% (inactive) | 103% (inactive) | 88.2% (inactive) | 82.7% (inactive) | 58.8% (inactive) | 99.7% (inactive) | 84.1% (inactive) | 118% (inactive) | 100% (inactive) | 99.4% (inactive) |  |
| CCN(CC)c1ccc2[nH]c3c(C(N)=O)cc(=O)c(=O)c=3oc2c1 | 1.73% (active) | 5.89% (active) | 17.6% (inactive) | -4.95% (active) | 13.4% (inactive) | -84.7% (active) | -24.4% (active) | 3.27% (active) | 13.2% (inactive) | -19.4% (active) | -10.4% (active) | -4.55% (active) | -28.8% (active) | -8.77% (active) |  | 46.2% (inactive) |  | 1.5% (active) | 2.91% (active) |
| Cc1ccc(S(=O)(=O)NCCNc2nccc(-c3c(-c4ccc(O)cc4)nc4sccn34)n2)cc1 | 99.1% (inactive) | 78.9% (inactive) | 113% (inactive) | 104% (inactive) | 86.5% (inactive) | 94.5% (inactive) | 91.4% (inactive) | 95.7% (inactive) | 114% (inactive) | 114% (inactive) |  | 93.3% (inactive) | 84% (inactive) | 93% (inactive) | 98.2% (inactive) | 104% (inactive) | 86.8% (inactive) | 59% (inactive) | 121% (inactive) |
| O=C(Nc1cccc(-n2cc(-c3ccncc3)c(-c3ccc(Cl)c(O)c3)n2)c1)Nc1cccc(C(F)(F)F)c1 | 18.2% (inactive) | 77.8% (inactive) | 32.5% (inactive) | 15.8% (inactive) | 4.28% (active) | -25.5% (active) | 10.4% (inactive) | 23.8% (inactive) | 29.4% (inactive) | -25.7% (active) |  |  | 24.8% (inactive) | 11.2% (inactive) | 30.1% (inactive) | 17.7% (inactive) | 10.6% (inactive) | 12.5% (inactive) | 21.9% (inactive) |
| O=C(/C=C/c1c[nH]c2ccccc12)c1ccc(O)c(CN2CCN(c3ccc(F)cc3)CC2)c1 | 93.5% (inactive) | 99% (inactive) | 94.1% (inactive) | 93.7% (inactive) | 84.7% (inactive) | 100% (inactive) | 101% (inactive) | 96.1% (inactive) | 107% (inactive) | 105% (inactive) |  | 93.4% (inactive) | 59.4% (inactive) | 92.1% (inactive) | 95.4% (inactive) | 98.5% (inactive) | 93.2% (inactive) | 99.4% (inactive) | 116% (inactive) |
| O=C(NCc1cn(Cc2cccc(Oc3ccccc3)c2)nn1)c1cccnc1Nc1ccc(F)cc1 | 31.3% (inactive) | 38.3% (inactive) | 72.9% (inactive) | 55.3% (inactive) | 89.3% (inactive) | 40.8% (inactive) | 43% (inactive) | 54.4% (inactive) | 72.4% (inactive) |  | 61.8% (inactive) | 44.4% (inactive) | 59.3% (inactive) | 72.3% (inactive) | 53.9% (inactive) | 26.5% (inactive) |  |  | 83.8% (inactive) |
| O=C(Nc1ccncc1)C(=O)c1cn(S(=O)(=O)c2ccc(Oc3ccccc3)cc2)c2ccccc12 | 88.6% (inactive) | 101% (inactive) | 98.6% (inactive) | 94% (inactive) | 85.7% (inactive) | 98.2% (inactive) | 79.1% (inactive) | 91.3% (inactive) | 110% (inactive) |  | 42.3% (inactive) | 84.9% (inactive) | 62.3% (inactive) | 86.3% (inactive) | 57% (inactive) | 34.7% (inactive) |  |  | 102% (inactive) |
| O=C(Nc1cccc(-n2cc(-c3ccncc3)c(-c3ccc(Cl)c(O)c3)n2)c1)c1ccc(N2CCOCC2)c(C(F)(F)F)c1 | 26.2% (inactive) | 98% (inactive) | 65.7% (inactive) | 11.8% (inactive) | 27.2% (inactive) | 50.8% (inactive) | 49.2% (inactive) | 9.98% (active) | 1.14% (active) | 17.6% (inactive) |  | 73.9% (inactive) | 36.9% (inactive) | 36.6% (inactive) | 81.2% (inactive) | 101% (inactive) | 27.9% (inactive) | 29.1% (inactive) | 119% (inactive) |
| O=C(Nc1cccc(-n2cc(-c3ccncc3)c(-c3ccc(Cl)c(O)c3)n2)c1)Nc1ccc(Cl)c(Cl)c1 | 19.8% (inactive) | 45.9% (inactive) | 30.3% (inactive) | 12.4% (inactive) | 5.43% (active) | -40.2% (active) | 14.9% (inactive) | 21.9% (inactive) | 24.6% (inactive) | -25.4% (active) |  |  | 21% (inactive) | 12.8% (inactive) | 22.5% (inactive) | 31.1% (inactive) | 13.7% (inactive) | 7.64% (active) | 7.16% (active) |
| O=C(Nc1cccc(-n2cc(-c3ccncc3)c(-c3ccc(Cl)c(O)c3)n2)c1)Nc1cc(C(F)(F)F)cc(C(F)(F)F)c1 | -7.23% (active) | -56% (active) | 11.3% (inactive) | -83.8% (active) | -32.4% (active) | -94.7% (active) | -65.6% (active) | -94.1% (active) | -62.4% (active) | -73.7% (active) |  | -36.1% (active) | -34.4% (active) | 8.48% (active) | 8.94% (active) | -18.6% (active) | -16% (active) | -18.5% (active) | -24.6% (active) |
| COc1cc(-c2nn(-c3cccc(NC(=O)c4ccc(Cl)c(C(F)(F)F)c4)c3)cc2-c2ccncc2)ccc1Cl | 51.7% (inactive) | 50.1% (inactive) | 66% (inactive) | 32.5% (inactive) | 18.6% (inactive) | 17.5% (inactive) | 32.8% (inactive) | 32.2% (inactive) | 41.6% (inactive) | 18.9% (inactive) |  |  | 37.1% (inactive) | 39.1% (inactive) | 61.1% (inactive) | 11.8% (inactive) | 12.4% (inactive) | 20.3% (inactive) | 69.5% (inactive) |
| Cc1ccc(-c2csc(NC(=O)CCCCl)n2)cc1 | 95.1% (inactive) | 93.9% (inactive) | 86.5% (inactive) | 95.4% (inactive) | 95.4% (inactive) | 93.9% (inactive) | 88.6% (inactive) | 98.3% (inactive) | 107% (inactive) | 92.2% (inactive) |  | 89.2% (inactive) | 74.5% (inactive) | 99.2% (inactive) | 91.6% (inactive) | 82.3% (inactive) | 96.3% (inactive) | 79.1% (inactive) | 98.8% (inactive) |
| O=[N+]([O-])c1ccc(/C=C/C2(CCl)OCCO2)cc1 | 109% (inactive) | 92.5% (inactive) | 95.6% (inactive) | 97.3% (inactive) | 96.4% (inactive) | 104% (inactive) | 89.8% (inactive) | 80.6% (inactive) | 112% (inactive) | 91.7% (inactive) |  | 102% (inactive) | 95.3% (inactive) | 116% (inactive) |  | 113% (inactive) | 62.4% (inactive) | 45.8% (inactive) | 103% (inactive) |
| Cc1cc(C)n(-c2nnc3n2N=C(c2ccc(-c4ccccc4)cc2)CS3)n1 | 36% (inactive) | 6.89% (active) | 66.9% (inactive) | 37.3% (inactive) | 36.4% (inactive) | 28.2% (inactive) | 40.5% (inactive) | 35.2% (inactive) | 52.7% (inactive) | -12.1% (active) |  | 53.4% (inactive) | 46.6% (inactive) | 54.8% (inactive) | 52.8% (inactive) | 20.4% (inactive) | 28.1% (inactive) | 28.5% (inactive) |  |
| COc1ccc(S(=O)(=O)Nc2cc(/C=C\c3cc(OC)c(OC)c(OC)c3)cc(OC)c2OC)cc1 | 15% (inactive) | 2.32% (active) | 57.7% (inactive) | 5.4% (active) | 6.4% (active) | -6.88% (active) | 46% (inactive) | 21.5% (inactive) | 67.8% (inactive) | 18.3% (inactive) |  | 23.3% (inactive) | 21% (inactive) | 26.4% (inactive) |  | -11.5% (active) | 13.7% (inactive) |  |  |
| Cc1ccc2nc(-c3cc4c([nH]c5ccccc54)c(-c4ccc(F)c(F)c4)n3)[nH]c2c1 | 32.7% (inactive) | 18.7% (inactive) | 112% (inactive) | 64% (inactive) | 72.6% (inactive) | 61.1% (inactive) | 90.4% (inactive) | 11.7% (inactive) | 101% (inactive) | 94% (inactive) |  | 81.8% (inactive) | 65.4% (inactive) | 85.9% (inactive) | 93.6% (inactive) | 106% (inactive) | 16.8% (inactive) | 35.4% (inactive) | 117% (inactive) |
| O=C(Nc1cccc(-n2cc(-c3ccncc3)c(-c3ccc(Cl)c(O)c3)n2)c1)Nc1ccc(Cl)c(C(F)(F)F)c1 | 1.04% (active) | -6.5% (active) | -28.8% (active) | -70.4% (active) | -10.4% (active) | -100% (active) | -55.1% (active) | -75.8% (active) | -31.5% (active) | -60.4% (active) |  | 7.46% (active) | -6.09% (active) | 6.62% (active) | 17.3% (inactive) | 11.1% (inactive) | -13.8% (active) | -22.1% (active) | -1.62% (active) |
| Cc1csc(NC(c2ccc(Br)cc2)c2c(C)nc3ccccn23)n1 (stereo unspecified) | 88.8% (inactive) | 72.4% (inactive) | 94.2% (inactive) | 88.8% (inactive) | 71.5% (inactive) | 94.7% (inactive) | 81.9% (inactive) | 90.9% (inactive) | 108% (inactive) | 86.2% (inactive) |  | 94.8% (inactive) | 55.9% (inactive) | 97.5% (inactive) | 80.8% (inactive) | 67.3% (inactive) | 89.1% (inactive) | 87.1% (inactive) | 116% (inactive) |
